An excerpt weighted towards active compounds, which were near 7.4% of everything screened.
NPC1 prom act – activators of NPC1 promoter; AID 485313; Potency, µM (series often up to 9.22 µM), inactives show at the top dose activation, most hits filed as activators; actives 2.4% (n = 320,000); Huh7 NPC1 promoter luciferase reporter, 24 h; also: % of control where 0% means no effect; nearly all actives have a fitted effect of over 60% in size
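Stable NPC1-promoter luciferase Huh7 line; cpd (DMSO) 24 h, 37 °C, 5% CO2; Amplite luciferase reagent 10 min RT; luminescence readout. qHTS format.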
ELG1 genotoxic – inducers of genotoxicity in HEK293T ELG1-luciferase cells; Potency, µM (top dose mostly 46 µM), without a hit: top-dose activity change, positive = activation, most hits filed as activators; actives 1.3% (n = 330,000); HEK293T ELG1-luciferase reporter, luminescence, 16 h; also: % of control where 0% means no effect; nearly all actives have a fitted effect of over 60% in size
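Step 1: seed 2,000 HEK293T ELG1-luciferase cells per well. Step 2: add compound or DMSO, incubate 16 hr at 37 °C. Step 3: ONE-Glo, 30 min at room temperature, read luminescence.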
SMN2 splice enh – SMN2 splice variant enhancement | HEK293 SMN2-luciferase splicing reporter, luminescence, 30-36 h | Potency, µM (top dose mostly 46.1 µM), for the others: at the highest dose activity change, positive = activation, most hits filed as activators | actives 2.8% (n = 210,000) | AID 1458; also: % of control where 0% means no effect; nearly all actives have a fitted effect of over 55% in size
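qHTS luciferase splicing reporter: luminescence rises when SMN2 exon 7 is included in transfected HEK293 cells. Compound exposure lasted 30-36 h at 37C, with 4.5 mM final sodium butyrate as control, followed by a ONE-Glo read.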
Rab9 promoter act – activates the Rab9 promoter | Huh7 Rab9 promoter-luciferase reporter, luminescence, 24 h | Potency, µM (titrated, usually from 9.22 µM), inactives show at the top dose activation, negative = inhibition, hits mostly activators | actives 2.8% (n = 320,000) | AID 485297; also: % of control where 0% means no effect; nearly all actives have a fitted effect of over 60% in size
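Steps: seed 1500 Huh7 Rab9-luc cells per well, rest 2 h at 37 °C; add compound in DMSO; incubate 24 h; add luciferase reagent, 10 min ambient; read luminescence.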
FLuc modulator – inhibits or activates purified firefly luciferase, miR-21 counter-screen; Potency, µM (doses to about 57.5 µM), for inactives: top-dose activity change, negative = inhibition, most hits filed as inhibitors; purified FLuc, Km substrates, luminescence inhibition; actives 6.9% (n = 360,000); AID 588342;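 also: plate controls were vehicle for no effect and reference inhibitor for full effect; nearly all actives have a fitted effect of over 55% in size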
Target sequence (P08659 whole entry, looked up): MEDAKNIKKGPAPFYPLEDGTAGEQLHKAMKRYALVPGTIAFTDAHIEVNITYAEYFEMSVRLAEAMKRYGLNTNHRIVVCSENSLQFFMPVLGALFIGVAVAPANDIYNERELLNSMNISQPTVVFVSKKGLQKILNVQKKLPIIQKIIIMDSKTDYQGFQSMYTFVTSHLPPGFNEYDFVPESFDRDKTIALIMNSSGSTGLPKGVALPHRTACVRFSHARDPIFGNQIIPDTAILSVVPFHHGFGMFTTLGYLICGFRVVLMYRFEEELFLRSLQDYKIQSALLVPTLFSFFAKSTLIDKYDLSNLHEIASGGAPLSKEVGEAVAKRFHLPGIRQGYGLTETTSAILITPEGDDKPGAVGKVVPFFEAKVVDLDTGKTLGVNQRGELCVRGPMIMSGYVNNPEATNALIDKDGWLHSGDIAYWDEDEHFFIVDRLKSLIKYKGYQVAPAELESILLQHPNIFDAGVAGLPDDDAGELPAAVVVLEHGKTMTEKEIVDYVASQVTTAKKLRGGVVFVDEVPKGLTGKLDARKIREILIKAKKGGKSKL
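Purified P. pyralis luciferase, 10 nM final, with Km-level 10 uM D-luciferin and 10 uM ATP in 50 mM Tris acetate pH 7.5, 10 mM Mg acetate, 0.01% Tween-20, 0.05% BSA; 6-point qHTS titration about 60 µM downward; luminescence read.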
Active calls of the source: *; [ ] = remark or other dose. Calls follow the shape of the dose curve; as a rule, active = well fitted curve in the direction sought with a large enough effect; inconclusive = small, poorly fitted or top-dose-only effect, or another doubt; inactive = no such curve, though single readings can be large; an effect the other way counts as inactive or inconclusive. Potency is read from the fitted curve at half-maximal effect.

What do the screens show for `O=C(COc1ccc2ccc(=O)oc2c1)Nc1ccc2c(c1)OCCO2`?
NPC1 prom act: 2.3%; ELG1 genotoxic: 7.9%; SMN2 splice enh: 11.9%; Rab9 promoter act: 27.0%; FLuc modulator: 9.53µM*

How did Cc1ccc(N(C(=O)COc2ccccc2C)S(=O)(=O)c2ccc(Cl)cc2)cc1 do in these assays?
SMN2 splice enh: -20.0%; FLuc modulator: -2.2%

Results for O=C(Nc1ccc(Cl)cc1Cl)c1n[nH]c(Cn2cncn2)n1 ?
NPC1 prom act: 15.6%; ELG1 genotoxic: inconclusive; SMN2 splice enh: 18.3%; Rab9 promoter act: 16.9%; FLuc modulator: 4.26µM*

Results for Cc1cc(C)n(-c2ccc(C(=O)OC(C)C(=O)Nc3ccc(C(N)=O)cc3)cc2)n1 (configuration not stated) ?
NPC1 prom act: -1.1%; ELG1 genotoxic: -2.8%; Rab9 promoter act: -1.0%; FLuc modulator: 6.1%

Results for COC(=O)c1cc2oc(C)cc2n1CC(=O)Nc1ccc(C(C)C)cc1 ?
SMN2 splice enh: 16.7%; FLuc modulator: inconclusive

Results for Cc1c(/C=N/Nc2ccc(C(=O)O)cc2)c2ccccc2n1C ?
NPC1 prom act: 2.24µM*; ELG1 genotoxic: inconclusive; Rab9 promoter act: 1.41µM*; FLuc modulator: 10.7µM*

Results for CC(=O)Nc1cccc(NC(=O)Cc2nc(-c3ccccc3)sc2-c2ccc(C)cc2)c1 ?
NPC1 prom act: -3.2%; ELG1 genotoxic: 3.0%; SMN2 splice enh: 14.7%; Rab9 promoter act: 8.2%; FLuc modulator: 21.3µM*

Results for CCN(CC)C(=O)Cn1cc(SCC(=O)NC2CCCC2)c2ccccc21 ?
NPC1 prom act: 2.3%; ELG1 genotoxic: inconclusive; SMN2 splice enh: 0.8%; Rab9 promoter act: 1.2%; FLuc modulator: -1.1%

How did S=c1[nH]nc(-c2ccncc2)n1/N=C/C=C/c1ccccc1 do in these assays?
NPC1 prom act: -0.6%; ELG1 genotoxic: -12.0%; Rab9 promoter act: -0.8%; FLuc modulator: inconclusive

How did CCNC(=S)NNC(=O)c1cc(-c2cccnc2)nc2ccccc12 do in these assays?
NPC1 prom act: -3.0%; ELG1 genotoxic: 3.2%; SMN2 splice enh: 13.1%; Rab9 promoter act: 2.6%; FLuc modulator: 9.53µM*

Results for Cc1cccc(NC(=O)c2cc(S(=O)(=O)NCc3ccc4c(c3)OCO4)ccc2F)c1C ?
FLuc modulator: 0.6%

Results for Clc1ccc(/C=N/Nc2nnc(Cl)c3ccccc23)cc1 ?
NPC1 prom act: inconclusive; ELG1 genotoxic: inconclusive; SMN2 splice enh: 11.2µM*; Rab9 promoter act: inconclusive; FLuc modulator: inconclusive

How did Cc1ccc(S(=O)(=O)N2CCOCC2)cc1C(=O)Nc1ccc(-c2cn3ccsc3n2)cc1 do in these assays?
NPC1 prom act: -0.7%; ELG1 genotoxic: -8.9%; SMN2 splice enh: -49.4%; Rab9 promoter act: -3.1%; FLuc modulator: inconclusive

What do the screens show for `COc1ccccc1C(=O)Nc1cccc(NC(C)=O)c1`?
NPC1 prom act: 0.0%; ELG1 genotoxic: -1.2%; SMN2 splice enh: -11.1%; Rab9 promoter act: -4.9%; FLuc modulator: inconclusive

Results for COc1cc(C2CC(=O)Nc3cc4c(cc32)OCCO4)cc(Br)c1OC (configuration not stated) ?
SMN2 splice enh: -21.0%; FLuc modulator: 1.2%

How did CC[n+]1c(/C=C/c2ccc(N(C)C)cc2)ccc2ccccc21 do in these assays?
NPC1 prom act: -28.4%; ELG1 genotoxic: 2.9%; SMN2 splice enh: -115.9%; Rab9 promoter act: -51.0%; FLuc modulator: inconclusive

Results for CCCn1c(=O)c2sccc2n2c(CCCC(=O)NC3CCCCC3)nnc12 ?
FLuc modulator: -0.7%

Results for O=C(COc1ccc([N+](=O)[O-])cc1)N(C1CCCCC1)C1CCS(=O)(=O)C1 (configuration not stated) ?
NPC1 prom act: 0.1%; ELG1 genotoxic: 1.3%; Rab9 promoter act: -0.4%; FLuc modulator: -1.6%

What do the screens show for `Nc1ccccc1C(=O)NNC(=O)C(=O)/C=C(\O)c1ccccc1`?
NPC1 prom act: 16.8%; ELG1 genotoxic: 14.6%; Rab9 promoter act: 20.6%; FLuc modulator: 13.5µM*

Results for Cn1c(CNc2ccc(F)cc2)nc2ccccc21 ?
NPC1 prom act: 2.24µM*; ELG1 genotoxic: 16.4µM*; Rab9 promoter act: 2.24µM*; FLuc modulator: 9.53µM*

What do the screens show for `CCNS(=O)(=O)c1ccc(C)cc1`?
SMN2 splice enh: -0.5%

Results for Cc1ccc(NC(=O)O/N=C/c2ccc(F)cc2)cc1 ?
NPC1 prom act: inconclusive; ELG1 genotoxic: inconclusive; Rab9 promoter act: inconclusive; FLuc modulator: 15.1µM*

How did CCCOc1cccc(-c2cc(C(=O)N/N=C/c3ccccn3)c3ccccc3n2)c1 do in these assays?
NPC1 prom act: -1.5%; ELG1 genotoxic: inconclusive; Rab9 promoter act: -13.4%; FLuc modulator: 3.79µM*

What do the screens show for `CCOC(=O)c1c(S(=O)(=O)N2CCC(C(=O)Nc3ccc(OCC)cc3)CC2)c(C)n(C)c1C`?
FLuc modulator: -3.6%

What do the screens show for `O=C1CC(c2nnc(Cc3ccccc3Cl)o2)CN1c1ccccc1` (configuration not stated)?
SMN2 splice enh: -10.0%; FLuc modulator: -3.3%

Results for O=c1c(=O)n(-c2cccc(Cl)c2)ccn1Cc1cccc(F)c1 ?
FLuc modulator: -16.1%

Results for COc1ccc(/C=N/OC(=O)Nc2ccccc2)cc1[N+](=O)[O-] ?
NPC1 prom act: 6.0%; ELG1 genotoxic: 11.9%; SMN2 splice enh: 20.0%; Rab9 promoter act: 23.4%; FLuc modulator: 15.1µM*

Results for COC(=O)C(C)N1C(=O)S/C(=C\c2ccc(-c3ccc(C(=O)O)cc3C)o2)C1=O (configuration not stated) ?
NPC1 prom act: 2.82µM*; ELG1 genotoxic: inconclusive; Rab9 promoter act: 2.24µM*; FLuc modulator: 16.9µM*

Results for COc1ccccc1NC(=O)Nc1nc(CC(=O)Nc2cc(F)ccc2F)cs1 ?
NPC1 prom act: 1.3%; ELG1 genotoxic: -5.6%; Rab9 promoter act: -0.3%; FLuc modulator: inconclusive

Results for CCc1ccc(N2CC(C(=O)OCC(=O)c3c(N)n(CC(C)C)c(=O)n(C)c3=O)CC2=O)cc1 (configuration not stated) ?
NPC1 prom act: 0.0%; ELG1 genotoxic: 1.5%; Rab9 promoter act: -5.1%; FLuc modulator: 6.6%

What do the screens show for `N#Cc1c(NC(=O)CSc2ncn[nH]2)sc2c1CCCC2`?
NPC1 prom act: -10.6%; ELG1 genotoxic: 1.1%; SMN2 splice enh: -62.1%; Rab9 promoter act: -6.8%; FLuc modulator: 8.49µM*

How did O=C(Nc1nnc(Cc2ccccc2)s1)c1cccs1 do in these assays?
NPC1 prom act: inconclusive; ELG1 genotoxic: inconclusive; SMN2 splice enh: 12.1%; Rab9 promoter act: 1.78µM*; FLuc modulator: inconclusive

Results for CC(=O)c1cccc(OCc2cc(C(=O)N3CCSCC3)no2)c1 ?
NPC1 prom act: inconclusive; ELG1 genotoxic: 9.2µM*; Rab9 promoter act: 3.16µM*; FLuc modulator: 10.7µM*

How did O=c1nc2c(-c3ccccc3F)n[nH]n2c2ccccc12 do in these assays?
NPC1 prom act: inconclusive; ELG1 genotoxic: inconclusive; SMN2 splice enh: 22.4µM*; Rab9 promoter act: 3.98µM*; FLuc modulator: 13.5µM*

Compound activity deposited in PubChem BioAssay by National Center for Advancing Translational Sciences (NCATS).
